Screening data from PubChem BioAssay.
mHTT-CaM PPI inh – mHTT-calmodulin interaction abrogation | P42858 | AlphaScreen His-mHTT/GST-CaM binding, luminescence | inhibition, % at 15 µM | 3.6% of 190,000 active | AID 1671202;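 note: 0% = both proteins with DMSO and 100% = one protein alone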
Pf apPOL block – Pf-apPOL DNA polymerase inhibition | 0.25% of 210,000 active | inhibition, % at 10 µM | AID 1794808 | Recombinant Pf-apPOL, molecular beacon fluorescence, 1.5 h
* = called active by the depositor; / = no result shown. The sample as a whole holds a higher share of hits than the screen did. Cut-off read from the data, not from the text of the source: active = inhibition above about 50%; inactive = the rest.

SMILES | mHTT-CaM PPI inh | Pf apPOL block
CN(C)c1ccc(Nc2cc(N3CCOCC3)c3noc4c3c2C(=O)c2ccccc2-4)cc1 | 13 | -3
COc1ccccc1NC(=O)c1c(NC(=O)Cc2ccccc2)sc2c1CCC2 | -2 | -4
COc1cccc(OCCSc2nc3ccccc3s2)c1 | 96* | -7
COc1cc(C2=N/C(=C\c3ccc(Cl)cc3Cl)C(=O)O2)cc(OC)c1OC | -2 | 1
Cc1ccc(-c2csc(N3N=C(c4ccc([N+](=O)[O-])cc4)CC3=O)n2)cc1 | 53* | 0
COc1cc(OC)c(/C=C2\NC(=O)N(CC(=O)Nc3cccc(C)c3)C2=O)c(OC)c1 | 38 | -1
CC(C)C[C@@H](COCc1ccc(F)cc1)N1CCN(C(=O)c2cccc(C(F)(F)F)c2)CCC1=O | 60* | -5
Cc1nc2c(c(N3CCN(C4CCN(C)CC4)CC3)n1)CCC2 | -6 | 1
O=c1[nH]c2ccc(N=Cc3cc([N+](=O)[O-])ccc3Cl)cc2[nH]1 | 7 | -2
Cc1ccc(C)c(S(=O)(=O)N=C2C=C(Nc3ccccc3)C(=O)c3ccccc32)c1 | 89* | -3
Cc1cc(OC(=O)C(C)C)cc2c1C(=O)C(=Cc1ccncc1)O2 | 31 | -2
O=C1C2C3C=CC(CO)(O3)C2C(=O)N1c1ccc(Cl)cc1 (stereo not drawn) | -2 | -3
COc1cc(C2C=C(c3cccc(NC(C)=O)c3)Nc3ncnn32)cc(OC)c1OC (stereo not drawn) | -3 | 61*
O=C(CCc1c[nH]c2ccccc12)N1CCc2c(nc3cc(-c4ccccc4)[nH]n3c2=O)C1 | 8 | 10
COc1ccc2[nH]cc(CCNC(=O)c3ccc(Cl)cc3)c2c1 | 14 | 2
CCOc1ccc(C2C3=C(CCCC3=O)Nc3ncnn32)cc1 (stereo not drawn) | -7 | -1
CCOc1ccc(S(=O)(=O)N=C2C=C(Nc3ccc(OC)cc3)C(=O)c3ccccc32)cc1 | 89* | 0
O=C(CCc1nc(-c2ccccc2F)no1)NCc1ccc(F)cc1Cl | -4 | -8
COCOCCn1cc(CN2CCS(=O)(=O)N(Cc3ccc(-c4ccc(Cl)c(Cl)c4)cc3)C(C(C)C)C2=O)nn1 (stereo not drawn) | 100* | -11
Cc1ccc(NC(=O)C(=O)NCCCn2ccnc2)cc1F | 17 | -8
COc1ccc2c(c1)C(C)=CC(C)(C)N2C(=O)C(C)N1C(=O)c2ccccc2C1=O (stereo not drawn) | 10 | -4
CCC(C)n1cc(/C=C2\C(=O)NC(=O)N(c3ccc4c(c3)OCO4)C2=O)c2ccccc21 (stereo not drawn) | 18 | 7
Cc1cc(C)nc(NS(=O)(=O)c2ccc(NC(=O)C3COc4ccccc4O3)cc2)n1 (stereo not drawn) | 4 | -8
COc1ccc(N=c2scc(-c3ccc(OC)cc3F)n2CCO)cc1 | 27 | -6
COc1ccc(C)cc1NC(=O)CN1CCc2ccccc2C1C(=O)N1CCC(C)CC1 (stereo not drawn) | 61* | -5
SMILES | mHTT-CaM PPI inh | Pf apPOL block
CCN(CC)C1C(=O)Nc2ccc(Cl)cc2C1c1ccccc1 (stereo not drawn) | 95* | 7
COc1cc2c(cc1[N+](=O)[O-])OCO2 | -5 | /
COC(=O)c1cnc2nc(C)ccc2c1Nc1ccc(F)cc1F | 8 | -5
Cc1ccccc1NC(=O)c1ccc2c(c1[N+](=O)[O-])C(=O)c1ccccc1C2=O | 11 | -4
COc1ccccc1N1CCN(C(=O)c2cn(-c3ccc(F)cc3F)c(=O)c3ccccc23)CC1 | 36 | -4
O=C(Nc1cccc(Cl)c1)Nc1nc2ccccc2[nH]1 | 11 | -3
COc1ccc(N2CCN(Cc3ccccc3)C(C)C2=O)c(OC)c1 (stereo not drawn) | 5 | -3
O=C1c2ccccc2C(=O)N1CNc1cccc(F)c1 | 3 | 10
Cc1cc(C)cc(NC(=O)C2CC(=O)N(CCc3c[nH]c4ccc(Cl)cc34)C2)c1 (stereo not drawn) | 100* | -3
O=C(Nc1ccc(F)cc1)OCCN1CCCC12CCC(c1ccccc1)CC2 (stereo not drawn) | -15 | -3
Cc1cccc(C2=NN(c3ccccc3)[C@H](CO)[C@H]2c2ccc(Cl)cc2)c1 | 92* | -3
CC(=O)Oc1ccc2c(c1)Oc1cc(OC(C)=O)ccc1C21OC(=O)c2ccccc21 | 87* | 6
Fc1ccc(N2COc3cc4c(cc3C2)OCO4)cc1 | 9 | -6
O=C(NCc1ccc(F)cc1)c1ccc(N2CCN(c3ccccn3)CC2)c([N+](=O)[O-])c1 | 59* | -2
O=C(NCCc1c[nH]c2ccccc12)C1CCN(c2ccncc2)CC1 | 14 | -2
O=C(Cc1ccc(Cl)cc1)N1CCCC(COc2cccc(C(=O)N3CCCC3)c2)C1 (stereo not drawn) | -12 | -5
O=C(Nc1c(C(=O)Nc2ccc(Br)cc2)cnn1-c1ccccc1)c1ccccc1F | 5 | 0
O=C(Nc1cccc(C(F)(F)F)c1)N1CCC2(CC1)Nc1ccccc1-n1cccc12 | 97* | 4
O=C1c2cccc([N+](=O)[O-])c2C(=O)N1CNc1ccc(Cl)cc1 | 4 | 2
O=C(O)CCCC(=O)N1N=C(c2ccc(Br)cc2)CC1c1ccco1 (stereo not drawn) | 22 | -2
CCN(CC)c1nc(C)nc2sc(C(=O)Nc3cc(OC)ccc3OC)c(C)c12 | -4 | -3
C=CCOc1ccccc1/C=C1/N=C(c2ccc(C)cc2)OC1=O | -5 | -2
O=C(CN1CCOCC1)N1CCCC2(C1)Nc1ccccc1NC2=NCc1ccccc1 (stereo not drawn) | 91* | -8
COc1ccc(CNC(=O)c2ccc(SCCN3CCOCC3)nc2)cc1 | 15 | -4
CCc1[nH]nc2c1C(c1ccccc1[N+](=O)[O-])C(C#N)=C(N)O2 (stereo not drawn) | 11 | 9
SMILES | mHTT-CaM PPI inh | Pf apPOL block
COc1ccccc1C(=O)N1CCN(c2cc(-c3cccnc3)[nH]n2)CC1 | -3 | -7
CC1=N/C(=C\c2ccc([N+](=O)[O-])cc2)C(=O)N1c1ccccc1Br | 32 | -4
COc1ccc(C(=O)N2CCCC(c3cccc(C(=O)NCc4ccccc4F)c3)C2)cc1 (stereo not drawn) | 8 | 1
COc1ccc(C2=NC3(CCCCC3)N(CC(=O)Nc3ccc(F)cc3)C2=O)cc1 | 66* | -7
Cc1ccc(-c2ncc(C(=O)N3CCCCCC3)c(-c3ccncc3)n2)cc1 | 56* | -5
COc1ccc(C(=O)C=Cc2ccc(OC)c(OC)c2)c(O)c1 | 50* | -3
COc1ccccc1-c1nnc(NC(=O)c2ccc3c(c2)CCCC3)o1 | -2 | -6
CCCCOc1ccc(-c2nc(C=Nc3cccc(Cl)c3C)c(O)o2)cc1 | 5 | 3
COc1ccc(C(=O)Nc2ccc(NC(=O)c3cccs3)cc2)cc1Br | -4 | -4
CCC(=O)NC(Nc1ccc(S(=O)(=O)Nc2nccs2)cc1)C(Cl)(Cl)Cl (stereo not drawn) | -6 | -11
CSc1nn(-c2ccccc2)cc1C(=O)Oc1ccc(Cl)cc1 | / | 2
CCCCC[C@H](C)N1C[C@H](COCc2ccccc2)Oc2cc(N3CC[C@@H](O)C3)ccc2S1(=O)=O | 92* | -19
Cc1cc(C)n(-c2nnc(C)c(=O)[nH]2)n1 | 90* | -2
CCC(=O)N1CCN(c2ccc(Cl)cc2)C(=O)C1C (stereo not drawn) | -2 | -1
N#Cc1ccc(NC(=O)c2sc3ccccc3c2Cl)cc1 | / | -8
COc1ccc(Cl)cc1NC(=O)C(Cc1ccccc1)N1C(=O)C2C3C=CC(C3)C2C1=O (stereo not drawn) | 51* | -2
C=CCNC(=O)CN(c1cc(C(F)(F)F)ccc1Cl)S(=O)(=O)c1ccccc1 | 2 | -4
O=C(Cc1ccc([N+](=O)[O-])cc1)Nc1ccc2c(c1)OCO2 | 2 | -6
CC1=NN(c2cccc(C(=O)O)c2)C(=O)/C1=C/c1ccc(-c2ccc(Br)cc2)o1 | 61* | 7
NC(N)=Nc1nc(-c2ccc(O)c(O)c2)cs1 | 61* | -6
COC(=O)C1CN(CCc2ccccc2)CCS(=O)(=O)N1Cc1ccc(Cl)cc1 (stereo not drawn) | 71* | -4
